Results on 40 compounds are retold here after PubChem BioAssay (EPA / NIEHS).

Structures are written as SMILES. The source made the active and inactive calls. The calls were made as follows: active = hit-call score of the fitted dose curve at least 0.9, where 1 is the maximum; inactive = score below 0.9.

The assay in a line: ATG_EGR_CIS: Attagene CIS-FACTORIAL HepG2 Assay for human Early Growth Response 1 (EGR1) (AID 2282938). The settings on record: HepG2 Attagene CIS-FACTORIAL EGR reporter mRNA; actives raise or lower the signal. As for the experimental part:
ATG_CIS is a cell-based, multiplexed-readout assay that uses HepG2, a human liver cell line, with measurements taken at 24 hours after chemical dosing in a 24-well plate.ATG_EGR_CIS is one of 52 assay component(s) measured or calculated from the ATG_CIS assay. It is designed to make measurements of mRNA induction, a form of inducible reporter, as detected with fluorescence intensity signals by Reverse transcription polymerase chain reaction (RT-PCR) and Capillary electrophoresis technology.Data from the assay component ATG_EGR_CIS was analyzed into 1 assay endpoint. This assay endpoint, ATG_EGR_CIS, was analyzed with bidirectional fitting relative to DMSO as the negative control and baseline of activity. Using a type of inducible reporter, measures of mRNA for gain or loss-of-signal activity can be used to understand the reporter gene at the transcription factor-level as they relate to the gene EGR1. Furthermore, this assay endpoint can be referred to as a primary readout, because this assay has produced multiple assay endpoints where this one serves a reporter gene function. To generalize the intended target to other relatable targets, this assay endpoint is annotated to the dna binding intended target family, where the subfamily is zinc finger.
Human liver HepG2 cells are transiently transfected with multiple reporter transcription units (MRTUs) in 6-well plates using FuGene 6 reagent (Roche; 3 ml FuGene/1 mg DNA). The MRTU constructs are regulated by a cis-regulating element (promoter). […] A major difference between the CIS and TRANS system is that in CIS activities of endogenous TFs are measured, whereas the TRANS assay evaluates changes in activities of exogenous, chimeric NR-Gal4 proteins. […] At the end of 24 hour incubation, total RNA was isolated using TriZol reagent (Invitrogen). The isolated RNA is then reverse-transcribed using oligo(dT) primer and Mo-MLV reverse transcriptase (Invitrogen) with DNAse I (Ambion) treatment for 30 min. The one-tenth of the produced cDNA was amplified by PCR using Taq DNA polymerase (Invitrogen) and two reporter sequence-specific primers. The PCR products were fluorescently labeled by primer extension with 6-arboxyfluorescein (6-FAM) 5'-labeled reporter sequence-specific primer (2 min at 95 C, 20 s at 68 C and 10 min at 72 C) and these products were digested with 5U of HpaI (New England Biolabs) for 2h at 37 C. The fragments were purified using Qiaquick PCR columns (Qiagen), analyzed on an ABI 3130xL genetic analyzer (Applied Biosystems) with peak positions identified by using a set of X-rhodamine (ROX)-labeled MapMarker1000 molecular weight standards (BioVentures). The raw capillary electrophoresis data was processed using Attagraph software (Attagene).
`CC1(C)O[C@@H]2C[C@H]3[C@@H]4CCC5=CC(=O)C=C[C@]5(C)[C@@]4(F)[C@@H](O)C[C@]3(C)[C@]2(C(=O)CO)O1`: the call was inactive.
The same measure, in the same setting: to `OCC(O)c1ccccc1` (stereo not given) belongs “inactive”.
One may read the AC50 as the concentration at which the activity in the assay is half-maximal. In the case of `C=CC(=O)OCCC#N`, the AC50 is 82.6 µM (active).
For `FC(F)(F)COCC(F)(F)F`, the result was inactive.
The same measure, in the same setting: to `CCCCCCCCCCCCCCCC(=O)OC/C=C(C)/C=C/C=C(C)/C=C/C1=C(C)CCCC1(C)C` belongs “inactive”; to `COC(=O)c1ccc(C)cc1C1=NC(C)(C(C)C)C(=O)N1` (stereo not given) (tested in a mixture with another compound), “inactive”; to `CCCCCCCCSCCO`, “inactive”.
With `O=C1NC2NC(=O)NC2N1` (stereo not given), the result was inactive.
The same measure, in the same setting: the value for `Nc1ccn([C@H]2CS[C@@H](CO)O2)c(=O)n1` was “inactive”; that for `CCCCCCCCCCCCCCN(CCO)CCO` was “inactive”.
On to `Cc1c(OCC(F)(F)F)ccnc1CS(=O)c1nc2ccccc2[nH]1` (stereo not given), for which the AC50 is 27.8 µM (active).
On to `OCC#CCO`, for which the outcome was inactive.
On the same count and under the same terms, to `CC(=O)O[C@@H]1C[C@@H]2CC[C@@]1(C)C2(C)C` belongs “inactive”; to `C=C[Si]1(C)O[Si](C)(C=C)O[Si](C)(C=C)O[Si](C)(C=C)O1` (stereo not given), “inactive”.
As to `CC1CC(O)CC(C)(C)C1` (stereo not given), the outcome was inactive.
As for `CN(C)CCOc1ccc(/C(=C(/CCCl)c2ccccc2)c2ccccc2)cc1`, the outcome was inactive.
`Cc1ccc2c(c1)C(=O)OC2=O`: the call was inactive.
Regarding `CCCC[P+](CCCC)(CCCC)CCCC`, the result was inactive.
Still for that read-out and setting: to `COC(C)(C)CCCC(C)CC=O` (stereo not given) belongs “inactive”; to `Cc1occc(=O)c1OC(=O)C(C)C`, “inactive”.
The same measure, in the same setting: the value for `Cc1cc(S(=O)(=O)O)ccc1N=Nc1c(O)ccc2ccccc12` was “inactive”; that for `CCCC(O)C(O)CO` (stereo not given) was “inactive”.
Still for that read-out and setting: to `CCOC(=O)CN` belongs “inactive”; to `C=C(C#N)C(=O)OCC`, “inactive”.
For `CCOC(=O)C(C#N)=C(c1ccccc1)c1ccccc1`, the AC50 was 20 µM (active).
As for `C=C(C)C(=O)OCCOCCOCCOC(=O)C(=C)C`, the call was inactive.
With `CCNCCO`, the compound was classed as inactive.
Same read-out and setting: to `CC(=O)OCCCc1ccccc1` belongs “inactive”; to `CCCCCCCCC=CCCCCCCCC1=NCCN1CCO`, “inactive”; to `CCCCSCCCC`, “inactive”.
As for `C=CCCC(=O)/C=C/C1C(C)=CCCC1(C)C` (stereo not given), the compound was classed as inactive.
On the same count and under the same terms, to `CCOc1ccc(N=Nc2ccc(C=Cc3ccc(N=Nc4ccc(OCC)cc4)cc3S(=O)(=O)O)c(S(=O)(=O)O)c2)cc1` belongs “inactive”; to `[Cl][Au]([Cl])[Cl]`, “inactive”; to `Nc1c(Cl)cc(Cl)cc1[N+](=O)[O-]`, “inactive”.
As for `ON=C1CCCCC1`, the outcome was inactive.
Regarding `C#CC(C)(O)CC(C)C` (stereo not given), the compound was called inactive.
In the case of `COc1cc(C(C)C)ccc1C`, the result was inactive.
Consider `N[C@@H](Cc1cc(I)c(Oc2cc(I)c(O)c(I)c2)c(I)c1)C(=O)O`, for which the compound was called inactive.
For `COC(=O)c1cccnc1`, the result was inactive.
As for `CN1C(=O)c2ccccc2C1=O`, the result was inactive.
